Pf Dd2 growth – Plasmodium falciparum Dd2 growth inhibition. Potency, µM (series often up to 28.9 µM), actives largely listed as inhibitors. P. falciparum Dd2 growth, SYBR Green, 72 h. 4.3% of 120,000 active; active means well fitted inhibition curve with a large enough effect; further: nearly all actives have a fitted effect of over 65% in size
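Infected erythrocytes (Dd2, 0.3% parasitemia, 2.5% hematocrit final) are added to compound in RPMI-1640/Albumax II medium, grown 72 h at 37C in low oxygen, then lysed with saponin/Triton-X containing SYBR Green and read by fluorescence.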
Large screens that a line does not name were inactive. Shown is part of a subset that was picked to be rich in hits.

O=C(c1ccno1)N1C[C@@H]2OCC(=O)N(Cc3ccccn3)[C@@H]2C1	none
COc1ccc(NC(=O)c2nn(C)c3c2CSc2ccc(C)cc2-3)cc1OC	none
Cc1cc(CN(C)Cc2cn(-c3cccc(F)c3)nc2-c2ccc(C)o2)n[nH]1	none
CCOc1ccccc1CNC(=O)c1cn(-c2ccc(OC)cc2)c(=O)c2ccccc12	Pf Dd2 growth 8.9µM
O=C(Cc1ccccc1Cl)NC1CCN(c2cc(C(F)(F)F)ncn2)CC1	none
COCC(=O)NC1CCN(c2nc3ncccc3o2)CC1	none
CCCNC(=O)C(NC(=O)c1cccs1)C1CCN(C(=O)c2ccco2)CC1 (stereo not drawn)	none
CNC(=O)c1c(NC(=O)/C=C/c2ccccc2)sc2c1CCC2	none
COc1ccc(-c2cn3nc(N4CCCC(C(=O)Nc5cccc(Cl)c5C)C4)sc3n2)cc1 (stereo not drawn)	none
Cc1ccccc1NC(=O)c1c(NC(=O)c2ccncc2)sc2c1CCC(C(C)(C)C)C2 (stereo not drawn)	Pf Dd2 growth 5.6µM
COc1ccc(NC(=O)c2ccco2)cc1NC(=O)C(C)(C)Oc1ccc(Cl)cc1	Pf Dd2 growth 10µM
COc1ccc(C)cc1NC(=O)N1CCC(OC2CCN(Cc3ccccc3)CC2)CC1	Pf Dd2 growth 11.2µM
O=C(NCc1ccc(-c2ccccc2)cc1)[C@H]1CCC[C@H](O)C1	none
COc1ccccc1NC(=O)Nc1ccc(-c2nnc3n2CCCC3)cc1	Pf Dd2 growth 3.98µM
O=C1NCCCCCCN(C(=O)Cc2ccccc2)[C@H]2CCCC[C@@H]12	none
COc1ccc(-c2nnc3n2CCN(C(=O)C(C)(C)C)C3)cc1	none
O=C1CC2(CCN([S+](=O)([O-])c3cccc(C(F)(F)F)c3)CC2)Oc2cc(Cl)ccc21	none
CS(=O)(=O)c1ccc(O[C@H]2COCCN(Cc3cccnc3)C2)cc1	none
CN1CCN([C@H]2CCN(C(=O)NCCc3ccccc3)C[C@H]2CCC(=O)O)CC1	none
Cc1ccc2c(CN3CCN(Cc4ccccc4Cl)CC3)cc(=O)oc2c1	none
CO[C@H]1C(=O)N(C2CCN(C(=O)Cc3c[nH]c4ccccc34)CC2)[C@H]1c1ccncc1	none
O=C1COCCN1C1CCN(Cc2ccsc2)CC1	none
COc1ccc(NC(=O)c2c(NC(=O)COc3ccccc3)sc3c2CCCCC3)cc1	none
COC[C@H]1C[C@@H](NCC(C)C)[C@H](O)[C@@H]1O	none
CCN(Cc1ccccc1)C(=O)CCC[C@@H]1[C@H]2CCCN3CCC[C@@H](CN1C(=O)c1ccccc1)[C@@H]23	Pf Dd2 growth 2µM
Cc1cccn2c(CC(=O)N3CCC4(CC3)c3nc[nH]c3CCN4C)cnc12	none
Cc1cccc(Cn2c(CN3CCC(C(=O)NC(C)C)CC3)cc3ccccc32)c1	none
CO[C@H]1[C@H](NC(=O)c2cnn3cccnc23)c2ccccc2C12CCNCC2	none
CCOC(=O)c1sc2ccccc2c1S(=O)(=O)Nc1cccc(C(F)(F)F)c1	none
O[C@@H]1CN(Cc2ccc(-n3cccn3)cc2)CC[C@H]1c1ccc(F)cc1	Pf Dd2 growth 3.55µM
O=C(N[C@@H]1CN(C(=O)c2cccc3[nH]ccc23)CC[C@@H]1CO)C1CC1	none
CC(c1cccs1)N(C)S(C)(=O)=O (stereo not drawn)	none
COc1ccccc1NC(=O)NCCCN1CCN(c2ccc(F)cc2)CC1	none
CS(=O)(=O)N1CCC(C2CCN(C(=O)Cc3c[nH]c4ccccc34)C2)CC1 (stereo not drawn)	none
O=C(CCC[C@@H]1[C@H]2CCCN3CCC[C@@H](CN1C(=O)c1ccccc1)[C@@H]23)N1CCCCC1	none
CCN(CC)[C@H]1[C@@H]2OC[C@@H](O2)[C@@H](NCc2ccc(OC(F)(F)F)cc2)[C@@H]1O	none
Cc1ccc(Cn2c(CN3CCC(C(=O)NCCc4ccccc4)CC3)cc3ccccc32)cc1	Pf Dd2 growth 7.94µM
COc1ccc(Cn2ccc3nc(C)c(C(=O)N4CCN(c5cccc(OC)c5)CC4)cc3c2=O)cc1	Pf Dd2 growth 12.6µM
O=C(NCCC1CCN(C(=O)Nc2ccccc2F)CC1)c1ccccn1	none
CN1C(=O)c2cccn2CC1CNC(=O)c1n[nH]c2ccccc12 (stereo not drawn)	none
COc1cccc(/C=C/C(=O)Nc2ccc3nc(N4CCN(C)CC4)cc(C)c3c2)c1OC	Pf Dd2 growth 1.26µM
Cn1ncc(CN2CC[C@@H]3[C@@H](CCC(=O)N3CCCN)C2)c1C1CC1	none
Cc1ccc2oc(-c3ccc(C)c(NC(=O)c4ccc(N5CCC(C)CC5)c([N+](=O)[O-])c4)c3)nc2c1	none
CN(C)C[C@@H]1CN(S(C)(=O)=O)C[C@H]1NC(=O)CCn1cccn1	none
COCc1nnc2n1CCC(NC(=O)c1ccoc1)CC2 (stereo not drawn)	none
CCOc1ccccc1NC(=O)CSc1c2c(nc3ccc(Cl)cc13)CCCC2	none
COc1cccc(S(=O)(=O)N2CCN(C3CCN(CCC(C)C)C3=O)CC2)c1 (stereo not drawn)	none
COc1ccc(NC(=O)N2Cc3[nH]cnc3C[C@H]2c2nc(-c3ccc(OC)cc3)no2)cc1	none
O=C(c1cc2c(s1)CCCC2)N1CCC2(CC1)OCCCC2O (stereo not drawn)	none
Cc1ccc(-n2nnnc2CNC(=O)c2ccccc2S(C)(=O)=O)cc1C	none
Cc1cc(N2CCC3(CCCN(C)C3=O)C2)c2ccccc2n1 (stereo not drawn)	none
COCCn1cnc2ccc(-c3cccnc3OC)nc2c1=O	none
CCc1ccc(NC(=O)Cn2c(C)cc3nc4n(c(=O)c32)CCCCC4)cc1	none
O=C(/C=C/c1ccc(F)cc1)Nc1nc2n(n1)C(c1ccc(Cl)cc1)C=C(c1ccccc1)N2 (stereo not drawn)	Pf Dd2 growth 11µM
Cc1c(Cl)cccc1NC(=O)C[C@H]1NC(=O)c2ccccc2NC1=O	none
CCOC(=O)N1CCc2c(sc(NCc3cccs3)c2C(=O)Nc2ccc(OC)cc2OC)C1	none
Cc1ccc(C)c(C(=O)NCc2nnc3cc(-c4nc(C5CC5)no4)ccn23)c1	none
CN1CC2(CCCN(CC3CC3)C2)c2cc(C(=O)NCCc3ccccc3)ccc21 (stereo not drawn)	Pf Dd2 growth 3.2µM
CC(C)CC(=O)N1CCCC(c2nc(-c3ccccc3)no2)CCNC(=O)CC1 (stereo not drawn)	none
CN(C)C(=O)N1CCN(C(=O)c2noc3c2CCCC3)[C@H]2CS(=O)(=O)C[C@H]21	none
COc1ccc(-c2nc3scc(CCNS(=O)(=O)c4ccc(Oc5ccccc5)cc4)n3n2)cc1	none
O=C(N1CCC(Cc2nc(C3CCOCC3)no2)CC1)C1(c2ccccc2)CC1	none
O=C(CCn1ccc(=O)[nH]c1=O)NC1CCCN(CCCc2ccccc2)C1 (stereo not drawn)	none
COCCCNC(=O)C1CCN(c2nn3cc(-c4ccc(F)cc4)nc3s2)CC1	none
COCc1ccc2c(c1)c(OC(C)(C)C(=O)NCC1CC1)nn2Cc1ccccc1	Pf Dd2 growth 4.47µM
Cc1cccc(C(=O)Nc2ccc3ncnc(N4CCCCC4)c3c2)c1	none

Assay outcomes from PubChem.
